Assay results as given in PubChem BioAssay.
For part of these data: Measured potencies and affinities stand elsewhere. Activity calls are given as the source filed them.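 Rule for the calls, unless noted: active = signal rise over 3 SD above mean of control wells given weak agonist, in both repeats and first screen; inactive = the rest.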

Key:
[1] = test system: TRPC4 beta (transient receptor potential cation channel C4), mouse; assay: activators of mouse TRPC4 channel, confirmation, cell-based, Fluo4 calcium, HEK293 TRPC4beta/mu-opioid, duplicates, 10 µM (AID 2426;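 active = fluorescence ratio normalized to control raised more than 50% in primary screen plus both repeat runs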); conditions: Fluo4 calcium fluorescence, at 10 µM; active compounds read high
[2] = test system: transient receptor potential cation channel C4 beta (TRPC4), mouse; assay: activators of mouse TRPC4 channel, confirmation, cell-based, second round, Fluo4, HEK293 TRPC4beta/mu-opioid, 1 µM (AID 2461;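 active = primary screen active and over 50% activation in each of two duplicate runs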); conditions: Fluo4 calcium fluorescence, at 1 µM; active compounds read high
[3] = test system: TRPC4 (transient receptor potential cation channel C4 beta), mouse; assay: positive allosteric modulators of mouse TRPC4, confirmation, cell-based, second round, Fluo-4, HEK293 TRPC4beta/mu-opioid, 1 µM (AID 2554;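 active = primary screen hit whose fluorescence ratio, in both repeats, exceeds the weak agonist control mean by 3 SD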); conditions: DAMGO EC20, Fluo-4 calcium flux, at 1 µM; active compounds read high
[4] = test system: TRPC4 beta (transient receptor potential cation channel C4), mouse; assay: positive allosteric modulators of mouse TRPC4, confirmation, cell-based, Fluo-4, HEK293 TRPC4beta/mu-opioid (AID 2555;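 active = primary screen hit whose calcium fluorescence ratio, in both repeats, exceeds the weak agonist control mean by 3 SD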); conditions: DAMGO EC20, Fluo-4 calcium flux, at 10 µM; active compounds read high
[5] = biological target: Short transient receptor potential channel 4 (Mus musculus) (UniProt Q9QUQ5); assay: inhibitors of mouse TRPC4 channel, confirmation, cell-based, Fluo4, HEK293 TRPC4beta/mu-opioid (AID 2636;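 active = calcium signal cut by more than 3 SD below the full-agonist control yet still positive, in both repeats and the earlier primary screen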); conditions: DAMGO, Fluo4 calcium flux, at 10 µM; active compounds read high
[6] = biological target: Short transient receptor potential channel 4 (Mus musculus) (UniProt Q9QUQ5); assay: inhibitors of mouse TRPC4 channel, confirmation, cell-based, second round, Fluo4, HEK293 TRPC4beta/mu-opioid, 1 µM (AID 2637;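 active = calcium signal ratio cut to more than 3 SD under the fully stimulated control mean yet still positive, in both repeats and the primary screen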); conditions: Fluo4 calcium flux, DAMGO, at 1 µM; active compounds read high
[7] = biological target: Short transient receptor potential channel 4 (Mus musculus) (UniProt Q9QUQ5); assay: mouse TRPC4 channel activators, dose response, cell-based, HEK293 TRPC4/mu-opioid, Fluo-4 calcium (AID 434937;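 active = primary screen activator hit with a dose response curve and TRPC4 channel activation at any tested dose; inactive = no activation, no dose response, or not a primary hit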)
[8] = biological target: Short transient receptor potential channel 4 (Mus musculus) (UniProt Q9QUQ5); assay: TRPC4 positive allosteric modulators, dose response, cell-based, HEK293 TRPC4/mu-opioid, Fluo-4 calcium, EC20 DAMGO (AID 434941;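 active = earlier screen potentiator hit that boosts the TRPC4 ion channel at some dose, with a dose response; inactive = no potentiation, no dose response, or not a prior hit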;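 note: calcium entry triggered by an EC20 dose of DAMGO at the co-expressed mu-opioid receptor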)
[9] = biological target: Short transient receptor potential channel 4 (Mus musculus) (UniProt Q9QUQ5); assay: mouse TRPC4 channel inhibitors, dose response, cell-based, HEK293 TRPC4/mu-opioid, Fluo-4 calcium (AID 434942;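 active = primary screen inhibitor hit that blocks the TRPC4 channel at some tested dose, yielding a dose curve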)
[10] = biological target: Short transient receptor potential channel 6 (Mus musculus) (UniProt Q61143); assay: inhibition of mouse TRPC6 channel, confirmation, selectivity assay for TRPC4 inhibitor project, cell-based, HEK293, membrane potential dye, duplicate (AID 434948;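 active = active in primary screen and both duplicates, each dropping signal beyond three positive-control SD with fluorescence still positive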); conditions: HEK293 TRPC6, membrane potential dye fluorescence, at 10 µM, stimulated with maximal-effect acetylcholine; active compounds read high
[11] = biological target: Short transient receptor potential channel 6 (Mus musculus) (UniProt Q61143); assay: activation of mouse TRPC6 channel, confirmation, selectivity assay for TRPC4 activator project, cell-based, HEK293, membrane potential dye, duplicate (AID 434950;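 active = membrane potential signal rise above negative control mean plus 3 SD in both duplicates, also active in the earlier TRPC4 screen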); conditions: HEK293 TRPC6, membrane potential fluorescence, at 10 µM; active compounds read high
[12] = biological target: Short transient receptor potential channel 6 (Mus musculus) (UniProt Q61143); assay: TRPC6 potentiation by TRPC4 potentiator hits, confirmation, selectivity assay for TRPC4 potentiator project, HEK293 cells, membrane potential dye, duplicate (AID 434952;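 active = compound raising the membrane signal above positive-control mean plus 3 SD in both repeats, and a primary screen hit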); conditions: HEK293 TRPC6, membrane potential dye fluorescence, at 10 µM, maximal acetylcholine added after compound; active compounds read high
[13] = biological target: Short transient receptor potential channel 4 (Mus musculus) (UniProt Q9QUQ5); assay: calcium flux activators in TRPC4/5HT1a cells, counter-screen for TRPC4 activator project, cell-based, second counter screen, HEK293 TRPC4/5HT1a, Fluo-4 (AID 434977;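 active = calcium signal rise above buffer-control mean plus 5 SD in both duplicates, and also a hit in the primary screen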); conditions: Fluo-4 calcium flux, at 10 µM; active compounds read high
[14] = calcium flux inhibitors in TRPC4/5HT1a cells, confirmation, counter-screen for TRPC4 inhibitor project, cell-based, second counter screen, HEK293 TRPC4/5HT1a, Fluo-4 (AID 434978;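 active = primary screen active whose calcium signal fell more than 3 SD beyond the full-serotonin control mean in both duplicate plates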;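 for outcome: serotonin given first at submaximal then at maximal dose after compound preincubation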); conditions: Fluo-4 calcium flux, at 10 µM, serotonin added to trigger calcium flux; active compounds read high
[15] = test system: TRPC4 (mouse), co-expressed with 5HT1a in HEK293; assay: calcium flux potentiators in TRPC4/5HT1a cells, confirmation, counter-screen for TRPC4 potentiator project, cell-based, second counter screen, HEK293 TRPC4/5HT1a, Fluo-4 (AID 434979); conditions: Fluo-4 calcium flux, at 10 µM, serotonin added at its EC20 dose; active compounds read high
[16] = calcium flux activation in mu-opioid HEK293 cells, confirmation, counter-screen for TRPC4 activator project, cell-based, HEK293 mu-opioid receptor line (AID 449723;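 active = hit in primary screen, with calcium signal over 5 SD above buffer well mean in both duplicates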;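 note: counter screen cells carry the mu-opioid receptor alone and lack TRPC4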); conditions: Fluo-4 calcium fluorescence, at 10 µM; active compounds read high
[17] = calcium flux enhancement in mu-opioid HEK293 cells, confirmation, counter-screen for TRPC4 allosteric potentiator project, cell-based, HEK293 mu-opioid receptor line (AID 449724;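 active = calcium signal rise more than 3 SD above the low-dose agonist control mean, in both duplicate plates and the primary screen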); conditions: Fluo-4 calcium flux, at 10 µM, compound added before EC20 DAMGO stimulus; active compounds read high

Sequence of Short transient receptor potential channel 4 (Mus musculus) (Q9QUQ5 whole entry, looked up): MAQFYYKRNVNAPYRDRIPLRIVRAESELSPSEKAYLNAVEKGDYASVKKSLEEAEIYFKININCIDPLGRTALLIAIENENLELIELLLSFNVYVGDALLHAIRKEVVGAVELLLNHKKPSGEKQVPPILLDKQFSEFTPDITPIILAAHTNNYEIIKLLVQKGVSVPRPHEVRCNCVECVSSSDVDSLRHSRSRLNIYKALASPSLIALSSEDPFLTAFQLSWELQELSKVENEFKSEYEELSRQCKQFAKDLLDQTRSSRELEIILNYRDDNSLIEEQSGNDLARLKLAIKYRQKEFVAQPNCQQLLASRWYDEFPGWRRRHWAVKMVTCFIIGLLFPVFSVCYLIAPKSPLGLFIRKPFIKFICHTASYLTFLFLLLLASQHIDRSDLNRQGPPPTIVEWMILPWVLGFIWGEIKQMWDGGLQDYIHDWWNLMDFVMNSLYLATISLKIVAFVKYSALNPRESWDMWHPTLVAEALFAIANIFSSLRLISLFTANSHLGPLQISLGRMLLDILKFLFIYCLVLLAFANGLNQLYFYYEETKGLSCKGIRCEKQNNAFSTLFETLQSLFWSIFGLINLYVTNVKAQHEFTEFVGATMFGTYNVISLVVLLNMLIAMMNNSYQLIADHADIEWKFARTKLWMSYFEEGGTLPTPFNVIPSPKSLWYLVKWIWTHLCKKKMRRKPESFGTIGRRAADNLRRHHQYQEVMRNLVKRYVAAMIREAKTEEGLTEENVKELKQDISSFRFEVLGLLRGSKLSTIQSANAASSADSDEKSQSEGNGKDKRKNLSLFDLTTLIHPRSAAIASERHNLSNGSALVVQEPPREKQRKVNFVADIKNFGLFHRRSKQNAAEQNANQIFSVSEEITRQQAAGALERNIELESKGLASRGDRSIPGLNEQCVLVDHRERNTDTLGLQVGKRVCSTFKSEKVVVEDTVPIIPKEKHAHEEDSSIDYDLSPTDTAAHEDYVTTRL
Sequence of Short transient receptor potential channel 6 (Mus musculus) (Q61143 whole entry, looked up): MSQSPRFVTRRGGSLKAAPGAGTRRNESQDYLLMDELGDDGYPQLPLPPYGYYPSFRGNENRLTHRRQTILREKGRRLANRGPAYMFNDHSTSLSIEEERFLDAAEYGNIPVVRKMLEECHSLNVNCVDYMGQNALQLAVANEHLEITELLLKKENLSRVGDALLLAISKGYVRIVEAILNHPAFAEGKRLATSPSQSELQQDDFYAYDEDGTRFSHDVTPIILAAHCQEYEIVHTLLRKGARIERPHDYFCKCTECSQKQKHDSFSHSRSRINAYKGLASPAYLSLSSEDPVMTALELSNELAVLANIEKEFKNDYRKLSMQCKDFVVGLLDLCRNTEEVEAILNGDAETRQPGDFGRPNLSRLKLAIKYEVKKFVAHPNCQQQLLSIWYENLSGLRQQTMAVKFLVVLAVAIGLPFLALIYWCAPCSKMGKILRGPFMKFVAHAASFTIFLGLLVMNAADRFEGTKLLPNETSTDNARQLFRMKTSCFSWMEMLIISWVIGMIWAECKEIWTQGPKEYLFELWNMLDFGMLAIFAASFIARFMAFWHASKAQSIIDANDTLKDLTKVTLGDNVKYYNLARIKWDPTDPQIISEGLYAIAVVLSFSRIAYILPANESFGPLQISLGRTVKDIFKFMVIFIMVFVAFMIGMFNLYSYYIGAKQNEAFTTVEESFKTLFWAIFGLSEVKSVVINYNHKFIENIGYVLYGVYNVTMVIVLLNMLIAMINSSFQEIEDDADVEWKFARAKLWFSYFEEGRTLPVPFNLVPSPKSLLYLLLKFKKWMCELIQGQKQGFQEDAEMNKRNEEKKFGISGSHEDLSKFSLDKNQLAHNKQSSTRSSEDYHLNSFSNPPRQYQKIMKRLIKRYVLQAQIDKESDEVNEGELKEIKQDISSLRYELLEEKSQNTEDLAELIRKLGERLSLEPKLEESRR

Cn1c(=O)c2c(nc(CN3CCc4ccccc4C3)n2Cc2cccc(Cl)c2)n(C)c1=O
inactive: outcome [1] | outcome [2] | outcome [5] | outcome [6] | outcome [7] | outcome [8] | outcome [9] | outcome [10] | outcome [11] | outcome [12] | outcome [13] | outcome [14] | outcome [16] | outcome [17]
active: potentiation [3] 6% | potentiation [4] 45% | potentiation [15] 78.3%

COc1ccc(C(=O)OCCc2sc[n+](CC(=O)c3ccccc3)c2C)cc1
active: inhibition [10] 43%
inactive: outcome [1] | outcome [2] | outcome [3] | outcome [4] | outcome [5] | outcome [6] | outcome [7] | outcome [8] | outcome [9] | outcome [11] | outcome [12] | outcome [13] | outcome [14] | outcome [15] | outcome [16] | outcome [17]

COC(=O)c1ccc(NC(=O)CCN2CCN(Cc3ccccc3)CC2)cc1
active: potentiation [3] 25% | potentiation [15] 12.9%
inactive: outcome [1] | outcome [2] | outcome [4] | outcome [5] | outcome [6] | outcome [7] | outcome [8] | outcome [9] | outcome [10] | outcome [11] | outcome [12] | outcome [13] | outcome [14] | outcome [16] | outcome [17]

N=c1c2c(n(Cc3ccc(Br)cc3)c3c1CCC3)CCCC2
inactive: outcome [1] | outcome [2] | outcome [3] | outcome [4] | outcome [5] | outcome [6] | outcome [7] | outcome [8] | outcome [9] | outcome [10] | outcome [11] | outcome [12] | outcome [13] | outcome [14] | outcome [15] | outcome [16] | outcome [17]

C(=N\N(Cc1ccccc1)c1ccccc1)/c1cccnc1
inactive: outcome [1] | outcome [2] | outcome [3] | outcome [4] | outcome [6] | outcome [7] | outcome [8] | outcome [9] | outcome [10] | outcome [11] | outcome [12] | outcome [13] | outcome [15] | outcome [16] | outcome [17]
active: inhibition [5] 63% | inhibition [14] 40.3%

CC1CN(c2nc3c(c(=O)n(Cc4ccc(Cl)c(Cl)c4)c(=O)n3C)n2C)CC(C)O1 (stereo not given)
active: potentiation [4] 13% | potentiation [15] 26.4%
inactive: outcome [1] | outcome [2] | outcome [3] | outcome [5] | outcome [6] | outcome [7] | outcome [8] | outcome [9] | outcome [10] | outcome [11] | outcome [12] | outcome [13] | outcome [14] | outcome [16] | outcome [17]

Cc1ccc(-c2cn(-c3ccccc3)c(SCC(N)=O)n2)cc1C
inactive: outcome [1] | outcome [2] | outcome [4] | outcome [5] | outcome [6] | outcome [7] | outcome [8] | outcome [9] | outcome [10] | outcome [11] | outcome [12] | outcome [13] | outcome [14] | outcome [16]
active: potentiation [3] 29% | potentiation [15] 25.4% | activation [17] 741%

CC(C)Oc1cc(N)c(Cl)cc1Cl
inactive: outcome [1] | outcome [2] | outcome [3] | outcome [4] | outcome [5] | outcome [6] | outcome [7] | outcome [8] | outcome [9] | outcome [10] | outcome [11] | outcome [12] | outcome [13] | outcome [14] | outcome [15] | outcome [16] | outcome [17]

CCn1c2ccc(F)cc2c2nnc(NN)nc21
inactive: outcome [1] | outcome [2] | outcome [5] | outcome [6] | outcome [7] | outcome [8] | outcome [9] | outcome [10] | outcome [11] | outcome [12] | outcome [13] | outcome [14] | outcome [15] | outcome [16] | outcome [17]
active: potentiation [3] 27% | potentiation [4] 73%

CC(C)c1nc(N2CCOCC2)c(C#N)c2c1CCCC2
inactive: outcome [1] | outcome [2] | outcome [3] | outcome [4] | outcome [5] | outcome [6] | outcome [7] | outcome [8] | outcome [9] | outcome [10] | outcome [11] | outcome [12] | outcome [13] | outcome [14] | outcome [15] | outcome [16] | outcome [17]

COc1cccc(N2C(=O)CC(N3CCN(CCN=CC4=C(O)CC(C)(C)CC4=O)CC3)C2=O)c1 (stereo not given)
inactive: outcome [1] | outcome [2] | outcome [3] | outcome [4] | outcome [5] | outcome [6] | outcome [7] | outcome [8] | outcome [9] | outcome [10] | outcome [11] | outcome [12] | outcome [13] | outcome [14] | outcome [16] | outcome [17]
active: potentiation [15] 15.8%

Cc1cc(Cl)cc(Cl)c1OCCCCN(C)C
active: potentiation [3] 22% | potentiation [4] 18% | potentiation [15] 23.9%
inactive: outcome [1] | outcome [2] | outcome [5] | outcome [6] | outcome [7] | outcome [8] | outcome [9] | outcome [10] | outcome [11] | outcome [12] | outcome [13] | outcome [14] | outcome [16] | outcome [17]

Cc1ccc(CNC(=O)CSc2nc(=O)n3ccccc3n2)cc1
inactive: outcome [1] | outcome [2] | outcome [3] | outcome [4] | outcome [5] | outcome [6] | outcome [7] | outcome [8] | outcome [9] | outcome [10] | outcome [11] | outcome [12] | outcome [13] | outcome [14] | outcome [15] | outcome [16] | outcome [17]

COc1ccc(C(=O)CN2CCN(CCN3C(=O)c4cccc5cccc(c45)C3=O)CC2)cc1
active: potentiation [3] 21% | potentiation [4] 29% | potentiation [15] 18.9%
inactive: outcome [1] | outcome [2] | outcome [5] | outcome [6] | outcome [7] | outcome [8] | outcome [9] | outcome [10] | outcome [11] | outcome [12] | outcome [13] | outcome [14] | outcome [16] | outcome [17]

CC1CC(C)CN(CCCNC(=O)c2ccc(N3CCCC3=O)cc2)C1 (stereo not given)
inactive: outcome [1] | outcome [2] | outcome [3] | outcome [4] | outcome [5] | outcome [6] | outcome [7] | outcome [8] | outcome [9] | outcome [10] | outcome [11] | outcome [12] | outcome [13] | outcome [14] | outcome [16] | outcome [17]
active: potentiation [15] 27.3%
